Our source for the growth values is PubChem BioAssay (NCI).

Assay in all cases: NCI-60 one-dose screen, 48 h (100 = growth as untreated, 0 = no growth, -100 = all killed)
Assay [1] relates to HCT-15 colon. The following applies: 10 µM.
The test system of assay [2] is HT29 colon. To be noted: 10 µM.
Assay [3] has as its system SNB-75 CNS. To be noted: 10 µM.
Assay [4] concerns SNB-19 CNS. To be noted: 10 µM.
Assay [5] deals with U251 CNS. The following applies: 10 µM.
In assay [6] the test system is PC-3 prostate. The following applies: 10 µM.
The test system of assay [7] is SK-MEL-5 melanoma. To be noted: 10 µM.
In assay [8] the test system is UACC-62 melanoma. The following applies: 10 µM unless noted.
For assay [9], the system named is LOX IMVI melanoma. The following applies: 10 µM.
Assay [10] concerns SK-MEL-28 melanoma. To be noted: 10 µM.

Compounds without any hit were thinned out: in the full panel of roughly 83,000, 20% have a hit.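 In brief: 96-well plates, 48 h treatment, single concentration, percent growth endpoint.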 Unmarked numbers belong to inactive results. The source made the active and inactive calls. How the source made its calls: active means growth percent below 10; inactive means the rest.

Take `CC(=O)OC(OC(C)=O)C1CCCO1` (stereo not given): the growth in assay [1] was 104%; in assay [2] it was 106%; in assay [3], 90.2%; in assay [4], 109%; in [5] it was 105%; in assay [6], 95.5%. In addition, the growth in assay [7] was 104%; in [8] it was 95.2%; in assay [9] it was 89.7%; in [10] it was 97%.
Regarding `CN(C)c1nc2c([nH]1)c(=O)n(C)c(=O)n2C`, the growth in assay [1] was 108%; in assay [2], 102%; in assay [3], 102%; in [4], 111%; in [5], 93.4%; in assay [6] it was 91.6%. Moreover, the growth in assay [7] was 101%; in assay [8], 105%; in assay [9] it was 98.7%; in [10], 110%.
As for `C[N+](C)(C)C(=O)c1ccccc1`, the growth in assay [1] is 101%; in assay [2], 104%; in assay [3], 94.8%; in assay [4] it was 102%; in assay [5] it was 107%; in assay [6] it was 102%. For the same compound, the growth in assay [7] was 105%; in assay [8], 94%; in assay [9], 99.9%; in assay [10] it was 116%.
Turning to `CC1CCCCN1C(=S)Nc1ccc(S(=O)(=O)N2CCCCC2)cc1` (stereo not given), the growth was 99.2% in [1]; 94% in assay [2]; 129% in [3]; 109% in assay [4]; 95.7% in [5]; 83% in assay [6]. Further, the growth in [7] is 103%; in assay [8], 95.6%; in assay [9], 105%; in assay [10], 98.6%.
`CCOC(=O)c1coc(C(=O)OCC)c1C(=O)OCC`: the growth in assay [1] is 105%; in assay [2], 124%; in assay [3], 92.3%; in assay [4] it was 112%; in assay [5], 102%; in [6] it was 122%. For the same compound, the growth in assay [7] is 108%; in assay [8], 112%; in assay [9] it was 108%; in [10], 117%.
As to `CCCCCCCCCCC(C)Br` (stereo not given), the growth in [1] was 104%; in assay [2] it was 109%; in assay [3] it was 97%; in assay [4], 103%; in assay [5], 103%; in assay [6], 101%. The growth in [7] is 102%; in assay [8], 104%; in assay [9], 94.3%; in assay [10] it was 112%.
For the compound `Nc1ccc(N)c([N+](=O)[O-])c1`, the growth was 109% in assay [1]; 121% in assay [2]; 102% in assay [3]; 99.5% in assay [4]; 107% in assay [5]; 102% in assay [6]. In addition, the growth in assay [7] is 95.2%; in [8] it was 98.5%; in assay [9], 100%; in assay [10], 115%.
Turning to `C#CC(C(C)C)N(CCO)CCCC` (stereo not given), the growth in assay [1] is 94.9%; in assay [2], 117%; in assay [3] it was 83.6%; in assay [4], 107%; in assay [5] it was 97.7%; in assay [6], 94.7%. The growth was 100% in assay [7], 107% in [8], 107% in [9] and 101% in assay [10].
For the compound `Nc1ccc(CC(=O)O)c(N)c1`, the growth in assay [1] is 106%; in assay [2], 107%; in assay [3], 93.1%; in [4] it was 97%; in [5] it was 101%; in assay [6], 101%. Besides, the growth was 99.2% in assay [7], 93.3% in [8], 101% in [9] and 101% in [10].
As to `O=P(O)(O)OCC(O)CO` (stereo not given), the growth in assay [1] is 104%; in assay [2], 101%; in assay [3] it was 84%; in [4], 104%; in assay [5] it was 94%; in assay [6], 96.7%. Moreover, the growth was 102% in assay [7], 108% in [8], 97.9% in assay [9] and 98.2% in assay [10].
As for `O=C1c2ccccc2C(=O)N1OCc1ccccc1`, the growth in assay [1] was 109%; in assay [2] it was 103%; in assay [3], 83.6%; in [4], 112%; in assay [5] it was 113%; in [6] it was 77.7%. Further, the growth is 110% in assay [7], 108% in [8], 109% in [9] and 113% in assay [10].
Turning to `Cc1ccc(/C(C#N)=C/c2ccc3c(c2)OCO3)cc1`, the growth was 69.5% in [1]; 37.1% in assay [2]; 67.8% in assay [3]; 88.4% in [4]; 63.2% in assay [5]; 81.9% in [6]. Further, the growth in assay [7] is 58.6%; in assay [8], 73.5%; in assay [9] it was 74.9%; in [10] it was 81.4%.
As to `C#CC(C)(O)c1ccc(Cl)cc1` (stereo not given), the growth is 98.4% in assay [1]; 102% in assay [2]; 98.8% in assay [3]; 106% in assay [4]; 97.8% in assay [5]; 96.6% in assay [6]. Also, the growth in assay [7] was 101%; in assay [8], -18.6% (active); in assay [9], 94.5%; in assay [10], 110%.
On to `CC(=O)c1c[nH]c2ccccc12`, for which the growth in assay [1] is 101%; in [2], 118%; in assay [3], 88.1%; in [4], 105%; in [5], 95.7%; in [6], 86.1%. Moreover, the growth in assay [7] was 103%; in [8], 97.5%; in assay [9], 102%; in assay [10] it was 103%.
`CCCCC1(CC)COC(CCC)OC1` (stereo not given): the growth in assay [1] is 91.7%; in assay [2] it was 103%; in [3] it was 99.1%; in assay [4], 99.9%; in assay [5] it was 94.7%; in [6], 82%. For the same compound, the growth in assay [7] is 103%; in [8] it was 96.6%; in assay [9], 97.3%; in [10] it was 115%.
Regarding `c1ccc2c(c1)Sc1ccccc1S2`, the growth in [1] was 105%; in [2], 105%; in [3] it was 89.6%; in assay [4] it was 100%; in [5], 93.4%; in assay [6] it was 91.4%. Besides, the growth in [7] was 101%; in assay [8] it was 102%; in assay [9], 98.2%; in assay [10] it was 110%.
Take `Cc1cc2ccccc2c(O)c1C#N`: the growth is 92.2% in assay [1]; 123% in assay [2]; 78.3% in [3]; 100% in [4]; 109% in [5]; 105% in assay [6]. The growth is 104% in assay [7], 97.7% in assay [8], 94.4% in assay [9] and 115% in assay [10].
Consider `CN(C)c1ccc(CNC(C(=O)c2ccccc2)c2ccccc2)cc1` (stereo not given), for which the growth was 96.9% in [1]; 82.6% in [2]; 90.4% in assay [3]; 107% in [4]; 94.1% in [5]; 85.7% in [6]. Also, the growth in [7] is 56.2%; in assay [8], 99.2%; in assay [9], 95.1%; in [10] it was 94.2%.
`c1cc[n+](C2c3ccccc3C([n+]3ccccc3)c3ccccc32)cc1` (stereo not given): the growth in assay [1] was 103%; in assay [2] it was 73.4%; in assay [3], 17.9%; in assay [4], 26.7%; in [5], 21.5%; in assay [6], 58.4%. In addition, the growth in assay [7] was 27.6%; in [8] it was 67.3%; in assay [9], 76.1%; in [10], 61.6%.
Take `CC1CC(O)CC(C)(C)C1` (stereo not given): the growth in [1] was 100%; in [2], 99.9%; in [3], 94%; in assay [4], 104%; in assay [5], 101%; in [6] it was 94.8%. Also, the growth in [7] was 104%; in assay [8] it was 92.4%; in [9] it was 102%; in [10] it was 112%.
Regarding `c1ccc(Cc2ccccc2)cc1`, the growth is 99% in assay [1]; 118% in assay [2]; 98.9% in assay [3]; 104% in assay [4]; 103% in assay [5]; 82.8% in assay [6]. Moreover, the growth in [7] was 116%; in [8], 103%; in assay [9], 99.5%; in assay [10], 112%.
For `O=C1C=CC(=O)N1c1ccc(I)cc1Cl`, the growth in assay [1] was 99.9%; in assay [2], 100%; in assay [3] it was 103%; in assay [4], 98.4%; in [5], 99.5%; in [6] it was 75.7%. Further, the growth in [7] was 102%; in assay [8], 104%; in assay [9], 101%; in [10], 107%.
As for `COCCCC/C(=N\OCCN)c1ccc(C(F)(F)F)cc1`, the growth was 103% in assay [1]; 96% in assay [2]; 79.9% in [3]; 100% in [4]; 97.4% in assay [5]; 79.8% in assay [6]. The growth was 99.6% in assay [7], 97.5% in assay [8], 94.8% in assay [9] and 117% in assay [10].
On to `N#CCCN(CCCN1CCOCC1)CN1C(=O)c2ccccc2C1=O`, for which the growth in assay [1] is 104%; in assay [2], 107%; in [3], 87.7%; in assay [4], 110%; in assay [5], 100%; in assay [6], 105%. Also, the growth in assay [7] is 96.8%; in assay [8], 107%; in [9], 101%; in [10], 101%.
Turning to `C=CC(=O)OCCCCCCCC`, the growth in [1] is 95%; in assay [2] it was 124%; in [3], 91.2%; in [4] it was 101%; in [5], 98.8%; in [6], 106%. Besides, the growth in assay [7] was 110%; in assay [8], 102%; in [9] it was 101%; in assay [10] it was 110%.
For the compound `C=CCNc1nnc(C)s1`, the growth in assay [1] is 104%; in [2], 116%; in [3], 102%; in assay [4], 109%; in assay [5], 107%; in assay [6], 89.6%. Further, the growth in assay [7] is 107%; in assay [8], 97.1%; in assay [9], 97.8%; in assay [10] it was 104%.
With `CCOC(=O)Nc1cc2c(c(N)n1)N=C(c1ccccc1)CO2`, the growth in assay [1] was 6.55% (active); in [2], 12.2%; in assay [3], 33.5%; in assay [4], 37.3%; in [5], 21.8%; in assay [6], 29.9%. Moreover, the growth in [7] was 10.2%; in assay [8], 34.9%; in [9] it was 28.5%; in assay [10], 47.6%.
`O=C(O)CCCc1ccccc1`: the growth was 101% in [1]; 109% in assay [2]; 99.9% in assay [3]; 105% in assay [4]; 95.3% in [5]; 99.3% in assay [6]. For the same compound, the growth was 108% in [7], 108% in assay [8], 102% in assay [9] and 111% in assay [10].
Take `Cc1cc(=O)[nH]c(NN=C2CCCC2)n1`: the growth was 106% in assay [1]; 107% in assay [2]; 89.1% in [3]; 108% in assay [4]; 120% in assay [5]; 80.7% in assay [6]. Also, the growth in assay [7] is 115%; in assay [8], 100%; in [9], 110%; in assay [10], 113%.
As to `CN(C)/N=C/c1ccccc1O`, the growth in [1] was 100%; in assay [2], 111%; in assay [3], 87.8%; in assay [4], 97.8%; in assay [5], 95.4%; in assay [6], 121%. Further, the growth was 103% in [7], 98.4% in [8], 98.7% in assay [9] and 111% in assay [10].
For `C=CCOC(=O)C(=O)OCC=C`, the growth in assay [1] was 100%; in assay [2] it was 101%; in [3] it was 102%; in [4], 94.7%; in assay [5] it was 106%; in [6] it was 97%. The growth was 98.8% in [7], 102% in assay [8], 111% in assay [9] and 113% in [10].
